The values below come from ChEMBL document CHEMBL1157539, “Thousands of chemical starting points for antimalarial lead identification” (Nature, 2010).

This test has as its system Plasmodium falciparum. As to the kind of experiment: GSK_TCMDC: Inhibition of Plasmodium falciparum 3D7 in whole red blood cells, using parasite LDH activity as an index of growth. Test compounds present at 2uM. The format is functional.
Take `COc1cc(C(=O)N2CCOC(CCN3CCC[C@H]3C(=O)Nc3ccccc3)(c3ccc(Cl)c(Cl)c3)C2)cc(OC)c1OC` (stereo not given in full): the Inhibition (usually how much of the control response was suppressed) worked out at 98%.

`CC(C)C(=O)NC(Nc1ccc([N+](=O)[O-])cc1)C(Cl)(Cl)Cl` (stereo not given) displayed an Inhibition of 97%.

`Cc1c(C)c2c(c(C)c1O)CCC(C)(CCC(=O)O)O2` (stereo not given) yielded an Inhibition of 96%.

Compound `Cc1cc2c(cc1C(F)(F)F)N(C(=O)Nc1cnc(OCCN(C)C)c(C(F)(F)F)c1)CC2` gave an Inhibition of 88%.

`COc1ccc(CC2(c3ccc(F)cc3)N=C(N)N(CCCc3ccc(F)c(F)c3)C2=O)cc1.O=C(O)C(F)(F)F` (stereo not given): the Inhibition was found to be 98%.

On to `CCc1cn(C)c2c(N3CCCC3=O)cc(C(=O)N[C@@H](Cc3ccccc3)[C@H](O)CNC(C)(C)c3cccc(OC)c3)cc12`, for which the Inhibition came to 95%.

In turn, `COc1ccccc1CCCN1C(=O)C(c2ccccc2)(c2ccccc2)N=C1N.O=C(O)C(F)(F)F` registered an Inhibition of 99%.

In turn, `Cc1ccc2nc(N(CCCn3ccnc3)C(=O)C=Cc3cccs3)sc2c1.Cl` showed an Inhibition of 100%.

In turn, `Cc1ccc(NC(=O)c2ccnc(N3CCN(c4ccncc4)CC3)c2)cc1F.O=C(O)C(F)(F)F` came in with an Inhibition of 94%.

`COc1ccc(Nc2nc(NCc3ccc(-n4ccnc4)cc3)cc(-c3ccc(OC)cc3)n2)cc1` came in with an Inhibition of 96%.

The compound `O=C(O)C(F)(F)F.OCC1CCN(Cc2ccc(-c3cccc(-c4nc5ccccc5[nH]4)c3)cc2)CC1` came in with an Inhibition of 100%.

`CC1CCN(c2nc(C(=O)Nc3cccc4c3CCCC4)c(C(C)C)s2)CC1.O=C(O)C(F)(F)F` yielded an Inhibition of 96%.

On to `CCn1cc(CN2CCCC(C(=O)Nc3ccc(-c4nc5ccccc5[nH]4)cc3)C2)c(C)n1` (stereo not given), for which the Inhibition amounted to 100%.

The compound `CC(=O)Nc1ncc(C(=O)Nc2cccc(-c3ccc(-c4nc5cc(C(F)(F)F)ccc5[nH]4)s3)c2)s1` gave an Inhibition of 100%.

The compound `O=C(/C=C/c1ccc(Cl)c(Cl)c1)NCCCCCN1CCC(NC(=O)NC2CCCCC2)CC1` came in with an Inhibition of 96%.

Compound `O=C(NC1CCN(c2ccnc3cc(Cl)ccc23)C1)c1ccc(F)cc1.O=C(O)C(F)(F)F` (stereo not given) returned an Inhibition of 94%.

The compound `O=S(=O)(Nc1ccc(CCN2CCC(N3CCCCC3)CC2)cc1)c1cccc(C(F)(F)F)c1` returned an Inhibition of 100%.

Regarding `COc1cc2cc(-c3nc4ccccc4[nH]3)c(N)nc2cc1OC.Cl`, the Inhibition is listed as 100%.

In the case of `NC1CCN(Cc2cccc(-c3ccc(-c4nc5cc(F)ccc5[nH]4)cc3)c2)C1.O=C(O)C(F)(F)F` (stereo not given), the Inhibition is reported as 99%.

`O=C(Nc1nc(-c2ccccn2)cs1)c1ccccc1COc1ccccc1`: the Inhibition is listed as 83%.

Compound `COc1cc(-c2nc(-c3ccccc3)c(-c3ccccc3)[nH]2)cc(OC)c1O` yielded an Inhibition of 100%.

The compound `Fc1cccc(Cl)c1-c1nc(NCCC(c2ccccc2)c2ccccc2)no1` yielded an Inhibition of 99%.

The compound `O=C(/C=C/c1ccc(Cl)c(Cl)c1)NCCCCCN1CCCN(C(=O)Nc2cc(F)cc(F)c2)CC1` showed an Inhibition of 94%.

With `CC(=O)Nc1cccc(C(=O)Nc2ccc(-c3cccc(-c4nc5cc(C(F)(F)F)ccc5[nH]4)c3)cc2)c1`, the Inhibition is given as 100%.

Turning to `Cl.Oc1cccc(Nc2nc(NCC3CCCO3)c3ccccc3n2)c1` (stereo not given), the Inhibition is reported as 100%.

`CS(=O)(=O)CCNCc1ccc(-c2ccc3ncnc(Nc4ccc(OCc5ccccc5)c(Cl)c4)c3c2)o1.Cl` [GW574783B] had an Inhibition of 100%.

With `Cl.Clc1ccc(C2CCN(CCCOc3ccc4c(c3)CCNCC4)CC2)cc1`, the Inhibition came out at 98%.

`COc1cc2ccccc2c(CNCCCCCCNCc2c(OC)c(OC)cc3ccccc23)c1OC.CS(=O)(=O)O` yielded an Inhibition of 95%.

In the case of `CCCN1CCN(Cc2ccc(C(=O)Nc3ccc(Cl)cc3)cc2)CC1.O=C(O)C(F)(F)F`, the Inhibition stood at 94%.

`O=C(O)C(F)(F)F.Oc1ccc(CN2CCC(NCc3cccc(C(F)(F)F)c3)CC2)cc1` registered an Inhibition of 100%.

Regarding `Cc1noc(C)c1-c1ccc2c(Nc3cccc4c3-c3ccccc3C4=O)c(C(=O)NCc3ccccc3I)cnc2c1`, the Inhibition was found to be 99%.

On to `Cc1csc(NC(=O)c2cn(-c3ccccc3)nc2-c2cccs2)n1`, for which the Inhibition worked out at 95%.

In turn, `CCc1cn2c3c(cc(C(=O)N[C@@H](Cc4ccccc4)[C@H](O)CNC(C)C)cc13)N(C)S(=O)(=O)C2.O=CO` gave an Inhibition of 98%.

In turn, `COc1ccc(CNCc2cccc(-c3cccc(-c4nc5ccccc5[nH]4)c3)c2)cc1.O=C(O)C(F)(F)F` returned an Inhibition of 100%.

`N#Cc1ccc(CN2CCC(Oc3ccc(NC(=O)c4ccco4)cc3Cl)CC2)cc1.O=C(O)C(F)(F)F` registered an Inhibition of 95%.

In turn, `O=C(O)C(F)(F)F.O=C1OC2(CN1CC1CCN(Cc3ccc(O)cc3Cl)C1)c1ccccc1-c1ccccc12` (stereo not given) yielded an Inhibition of 84%.

The compound `FC(F)(F)c1cccc(Nc2nc3nonc3nc2NC2C3CC4CC(C3)CC2C4)c1` (stereo not given) yielded an Inhibition of 100%.

`CCCC1(NC[C@@H](O)[C@H](Cc2ccccc2)NC(=O)c2cc(NCC)cc(N3CCCCS3(=O)=O)c2)CCCC1.Cl` registered an Inhibition of 100%.

On to `Cn1c(N)c(C(=O)CSc2nnc(-c3cccs3)n2Cc2ccccc2)c(=O)n(C)c1=O`, for which the Inhibition was 85%.

The compound `O=C(NCc1cccc(F)c1)Nc1cccc(-c2cccc(-c3nc4ccccc4[nH]3)c2)c1` had an Inhibition of 96%.
